# Results reported in PubChem BioAssay (EPA / NIEHS).
# Where “and” joins values, the source holds several entries; their conditions need not be identical. Equal entries are not always repeated. Results filed as inconclusive are left out. Calls of active or inactive are those of the source. The calls were made as follows: active = hit-call score of the fitted dose curve at least 0.9, where 1 is the maximum; inconclusive = response in the unintended direction; inactive = score below 0.9.
# Molecular target: Cellular tumor antigen p53 (Homo sapiens) (UniProt P04637)
# Assay: TOX21_p53_BLA_p3_ratio: Tox21 HCT-116 p53 Agonism Beta-lactamase Assay, Ratio, Phase 3 (AID 2283596)
# Source text: TOX21_p53_BLA_p3 is a cell-based, single-readout assay that uses HCT116, a human intestinal cell line, […] in a 1536-well plate.TOX21_p53_BLA_p3_ratio is an assay readout measuring reporter gene via receptor activity and designed using inducible reporter (beta lactamase induction) detected with GAL4 b-lactamase reporter gene. The signal is derived from the ratio of cleaved (ch2) to uncleaved (ch1) reporter gene substrate used as the measure of target activity.Data from the assay component TOX21_p53_BLA_p3_ratio was analyzed into 1 assay endpoint. This assay endpoint, TOX21_p53_BLA_p3_ratio, was analyzed in the positive analysis fitting direction relative to DMSO as the negative control and baseline of activity. Using a type of inducible reporter, gain-of-signal activity can be used to understand changes in the reporter gene as they relate to the gene TP53. Furthermore, this assay endpoint can be referred to as a primary readout, because this assay has produced multiple assay endpoints where this ratio serves a reporter gene function to understand target activity. To generalize the intended target to other relatable targets, this assay endpoint is annotated to the DNA binding intended target family, where the subfamily is tumor suppressor.
# Thawing Method: Place 14 mL of pre-warmed thaw medium into a 15 mL of conical tub. Remove the vial of cells to be thawed from liquid nitrogen and thaw rapidly by placing at 37C in a water bath with gentle agitation for 1-2 minutes. Decontaminate the vial by wiping with 70% ethanol before opening in a biological safety cabinet. Transfer the vial contents drop-wise into 14 mL of thaw medium in a sterile 15-mL conical tub. Centrifuge cells at 900 rpm for 4 minutes and resuspend in thaw medium. Transfer contents to the T75 tissue culture flask containing Thaw Medium and place flask in a humidified 37C/5% CO2 incubator. Switch to growth medium at first passage.Propagation Method: Aspirate medium, rinse once in DPBS, add 0.25% Trypsin/EDTA and swirl to coat the cell evenly. Add an equal volume of Growth Medium to inactivate Trypsin after 2-3 minutes incubation at 37C. Centrifuge cells at 900 rpm for 4 minutes and resuspend in growth medium. Cell should be passage or fed at least twice a week.Assay Protocol: Harvest cells from culture in growth medium and resuspend in assay medium. 2.2 Dispense 4000 cells/5 uL/well into 1536-well black/clear bottom plates using a Multidrop dispenser. After the cells were incubated at 37C for 5 hours, 23 nL of compounds dissolved in DMSO were transferred to the assay plate by a PinTool resulting in a 217-fold dilution. Incubate the plates for 16 hours at 37C, 5% CO2. Add 1 uL of 6X LiveBLAzer FRET B/G (CCF4-AM) Substrate Mixture to each well using a BioRAPTR dispenser and incubate the plates at room temperature for 2 hours. Measure fluorescence intensity at 460 and 530 nm emission and 405 nm excitation by an Envision detector. Data is expressed as the ratio of 460nm/530nm emissions. Add 4 uL of Cell-titer Glo to each well using BioRAPTR and incubate the plates at room temperature for 2 hours. Measure fluorescence intensity by a VewLux plate reader.
# Cellular tumor antigen p53 (Homo sapiens), sequence (P04637 whole entry, looked up): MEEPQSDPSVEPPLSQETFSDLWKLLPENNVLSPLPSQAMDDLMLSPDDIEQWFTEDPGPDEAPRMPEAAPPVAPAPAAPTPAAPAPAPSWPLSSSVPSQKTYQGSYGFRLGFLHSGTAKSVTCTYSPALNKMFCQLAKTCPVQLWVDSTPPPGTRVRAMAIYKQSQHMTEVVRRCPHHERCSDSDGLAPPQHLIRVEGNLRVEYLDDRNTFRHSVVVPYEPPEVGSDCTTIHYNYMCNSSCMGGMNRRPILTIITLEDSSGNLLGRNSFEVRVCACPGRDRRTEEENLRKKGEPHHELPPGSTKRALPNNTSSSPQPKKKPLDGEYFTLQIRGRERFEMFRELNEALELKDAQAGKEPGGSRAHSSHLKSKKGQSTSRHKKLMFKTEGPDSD
Compound,outcome,AC50
Cc1ccc2c(c1[N+](=O)[O-])C(=O)c1ccccc1C2=O,inactive,–
O=c1n(CCCN2CCN(c3cccc(Cl)c3)CC2)nc2ccccn12,inactive,–
O[C@@H](c1cc(C(F)(F)F)nc2c(C(F)(F)F)cccc12)[C@H]1CCCCN1,–,43.6 µM (active)
O=C(Cn1cnnn1)N[C@@H]1C(=O)N2C(C(=O)O)=C(CSc3nncs3)CS[C@H]12,inactive,–
NCCCNCCCCNC(=O)C(O)NC(=O)CCCCCCN=C(N)N (stereo not given),inactive,–
CCCCC,inactive,–
COC(=O)C[C@](O)(CCCC(C)(C)O)C(=O)O[C@@H]1C(OC)=CC23CCCN2CCc2cc4c(cc2[C@H]13)OCO4 (stereo not given in full),–,45.4 nM (active) and 43.1 nM (active)
CN(C)CCN(C)CCN(C)C,inactive,–
CCCN(CCC)CCc1cccc2c1CC(=O)N2,inactive,–
CC1=C(C(=O)OC(C)C)C(c2cccc([N+](=O)[O-])c2)C(C(=O)OC2CN(C(c3ccccc3)c3ccccc3)C2)=C(N)N1 (stereo not given),–,17.7 µM (active)
COc1c(N2C[C@@H]3CCCN[C@@H]3C2)c(F)cc2c(=O)c(C(=O)O)cn(C3CC3)c12,inactive,–
CN(C)CCC[C@@]1(c2ccc(F)cc2)OCc2cc(C#N)ccc21,inactive,–
CC(=O)Oc1ccc([N+](=O)[O-])cc1CCl,–,73.1 µM (active)
CC(C)n1c(/C=C/[C@@H](O)C[C@@H](O)CC(=O)O)c(-c2ccc(F)cc2)c2ccccc21,inactive,–
CCN(CC)c1ccc2c(-c3ccc(S(=O)(=O)O)cc3S(=O)(=O)[O-])c3ccc(=[N+](CC)CC)cc-3oc2c1,inactive,–
CC12CCC(C[N+](C)(CCC[N+](C)(C)C)C1)C2(C)C (stereo not given),inactive,–
Cc1cc2cc3c(C)cc(=O)oc3c(C)c2o1,inactive,–
OCc1ccccn1,inactive,–
NCCCCCC(=O)O,inactive,–
O=C(Cc1cccs1)N[C@@H]1C(=O)N2C(C(=O)[O-])=C(C[n+]3ccccc3)CS[C@H]12,inactive,–

Compound,outcome,AC50
O=C(c1ccc(O)cc1)c1ccc(O)c(O)c1O,inactive,–
N=C1N=C(N)c2cc3ccccc3cc21,–,18.5 µM (active)
CCN(Cc1cccc(S(=O)(=O)O)c1)c1ccccc1,inactive,–
CCO[Si](CC(C)C)(OCC)OCC,inactive,–
NCCc1cnc[nH]1,inactive,–
CCCc1nc(C(C)(C)O)c(C(=O)OCc2oc(=O)oc2C)n1Cc1ccc(-c2ccccc2-c2nn[nH]n2)cc1,inactive,–
COc1ccc(C(=O)c2ccccc2O)c(O)c1,inactive,–
NC(=O)Nc1ccc(Cl)c(Cl)c1,inactive,–
C1CC(COCC2CO2)CCC1COCC1CO1 (stereo not given),inactive,–
S=C1SCN(Cc2ccccc2)CN1Cc1ccccc1,inactive,–
CO/N=C(\C(=O)N[C@@H]1C(=O)N2C(C(=O)[O-])=C(C[n+]3ccc(N)n3CCO)CS[C@H]12)c1csc(N)n1,inactive,–
CCOC(=O)c1cc(-c2ccccc2)nc2ccc(C)cc12,inactive,–
CNC(=C[N+](=O)[O-])NCCSCc1csc(CN(C)C)n1,inactive,–
Cc1cc(N)c2ccccc2[n+]1CCCCCCCCCC[n+]1c(C)cc(N)c2ccccc21,inactive,–
C=CCNC(N)=S,inactive,–
CC(C)(C)C1(CCc2ccc(Cl)cc2)CO1 (stereo not given),inactive,–
CC(=O)CC(=O)c1ccccc1,inactive,–
COC(=O)C(CN)c1c[nH]c2ccc(OC)cc12 (stereo not given),inactive,–
CCCCN1CCCC1C(=O)Nc1c(C)cc(C)cc1C (stereo not given),inactive,–
O=c1[nH]c2ccc(Cl)cc2o1,inactive,–
